This is an account of results in PubChem BioAssay (NCI).

SMILES strings stand for the structures. The panel holds about 83,000 compounds, 20% with a hit somewhere; the sample as a whole holds those more often.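 The endpoint reported here, percent growth, reads 100 for growth as untreated, 0 for no net growth and -100 for all cells dead.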 Values without a mark were called inactive. The source made the active and inactive calls. Rule for the calls: active = growth percent below 10; inactive = the rest.

This assay deals with MDA-MB-468 breast. In words: NCI-60 one-dose screen, 48 h (100 = growth as untreated, 0 = no growth, -100 = all killed). To be noted: 10 µM unless noted.
For `CCCCCC(=O)Oc1ccc(/C(=C(\C)c2ccccc2)c2ccc(OCCN(CC)CC)cc2)cc1`, the growth was 61.5%.

Consider `COc1ccc(/C=C(/C(=O)c2ccc(Cl)cc2)C(=O)C(F)(F)F)cc1`, for which the growth is 99.7%.

Regarding `CCOC(=O)/C=C1\S/C(=N\Nc2cc(=O)[nH]c3ccc(OC)cc23)N(c2ccccc2)C1=O`, the growth is 101%.

With `O=C(O)c1ccccc1N=Cc1ccccc1`, the growth is 112%.

Regarding `c1ccc(-c2oc(-c3ccccc3)c(CN3CCCCC3)c2CN2CCCCC2)cc1`, the growth is -35.9% (active).

In the case of `CCOC(=O)C1=C(C)N=C2SC=C(c3ccccc3)N2[C@H]1c1cn[nH]c1-c1ccc(Cl)cc1`, the growth is 22.4%.

Consider `O=C1C(Cl)=C(SC2=NCCN2)C(=O)c2ccccc21`, for which the growth was 0.366% (active).

With `Nc1nc(N)c2c(n1)NC(c1ccc(C(F)(F)F)cc1)CC(c1ccc(Nc3nc(NCCO)nc(Nc4ccc(Cl)cc4)n3)cc1)=N2` (configuration not stated), the growth is -84.7% (active).

As for `COc1ccc(-c2[nH]ncc2Nc2cc(OC)c(OC)c(OC)c2)cc1`, the growth is 21.7%.

Consider `CC1CC=CCC1C1OCC(C)(C)CO1` (configuration not stated), for which the growth is 105%.

Turning to `CC1(C)CC[C@]2(C(=O)Nc3ccccn3)CC[C@]3(C)C(=CC[C@@H]4[C@@]5(C)C/C(=C/c6ccncc6)C(=O)C(C)(C)[C@@H]5CC[C@]43C)[C@@H]2C1`, the growth was 19.2%.

Consider `CCCCOc1nc2ccc(C)cc2cc1/C=C/C(=O)/C=C/c1ccc2c(c1)OCO2`, for which the growth was 95.9%.

For `O=c1cc(Cl)nc2ccccn12`, the growth was 107%.

`COc1cc(NCC(=O)Nc2cc(Nc3cccc(C(F)(F)F)c3)ncn2)c(Cl)c(OC)c1Cl`: the growth was 101%.

Turning to `COC(=O)c1ccc(NC2=C/C(=N/S(=O)(=O)c3ccc(C(=O)O)cc3)c3ccccc3C2=O)cc1`, the growth was -37.4% (active).

On to `Clc1nn2c(Cn3cnc4c(NCc5ccccc5)ncnc43)nnc2c2ccccc12`, for which the growth is 35.3%.

As for `COc1ccc(-c2c(-c3nc4ccc(N5CCOCC5)cc4[nH]3)[nH]c(C)c2C(C)=O)cc1`, the growth was 23.1%.

With `N#CC1=C(N)Oc2c(ccc3ccccc23)C1c1cc(=O)oc2ccc(Cl)cc12` (configuration not stated), the growth is 62%.

For the compound `CCCCCn1sc(=O)n(Cc2ccc(CNC(=O)OCc3ccc4cccc(O)c4n3)cc2)c1=O`, the growth is -48.1% (active).

`Cn1cc2c(=O)nc3c(-c4nc5ccccc5[nH]4)n[nH]n3c2n1`: the growth was 83.3%.

`COc1cccc(CNc2ccc3ncnc(Nc4ccc(F)c(Cl)c4)c3c2)c1`: the growth was -19.6% (active).

With `CCOC(=O)C#Cc1c(C(=O)OCC)nnn1Cc1ccc([N+](=O)[O-])cc1`, the growth was -19.6% (active).

Take `Cc1cc(-c2ccc(Cl)cc2)n(Cc2nnc(SCC(=O)Nc3ccc(S(N)(=O)=O)cc3)n2-c2ccc([N+](=O)[O-])cc2)n1`: the growth was 78.6%.

Regarding `Oc1c(Cl)cc(Cl)c2ccc(Cn3cc(-c4cc(C(F)(F)F)cc(C(F)(F)F)c4)nn3)nc12`, the growth is 18.6%.

With `COc1ccc(/C=N/NC(=O)c2cn(C3CC3)c3c(OC)c(N4CC5CCCNC5C4)c(F)cc3c2=O)cc1` (configuration not stated), the growth is 89.4%.

As for `O=C1Nc2ccc(Br)cc2/C1=N\N=C/c1cn(Cc2ccccc2)c2ccccc12`, the growth is -43% (active).

On to `COc1cc(C(=O)Nc2ccc(-c3nc4ccccc4[nH]3)cc2)cc(OC)c1OC`, for which the growth is 6.62% (active).

Regarding `COc1ccc(C(O)c2cc3c(N)c(C(=O)Nc4cccc(Br)c4)sc3nc2C)cc1` (configuration not stated), the growth was 19.6%.

As to `COc1ccccc1/C=N/NC1=NC2C(N1)N(C)C(=O)N2C` (configuration not stated), the growth was 106%.

As to `O=C1COc2ccccc2C(=O)N1CCCCNc1ccccc1`, the growth was 94.5%.

For the compound `CC(=O)c1cc2c(N)c(C(=O)Nc3ccccn3)sc2nc1C`, the growth was 57.3%.

`CCC(=O)C(CC)c1cccc(OC)c1` (configuration not stated): the growth is 102%.

Turning to `COC(=O)/C(CCC=C(C)C)=C1\[C@@H](OC(C)=O)C[C@@]2(C)[C@H]1CC(=O)N[C@H]1[C@@]3(C)CCNC(=O)[C@@H](C)[C@@H]3CC[C@@]12C`, the growth is 99.7%.

In the case of `COc1cc2c(c(OC)c1OC)C(=O)CC(c1cccc(C(=O)Nc3ccccc3Br)c1)O2` (configuration not stated), the growth was 79.1%.

Consider `O=S(=O)(Nc1ncccn1)c1ccc(Nc2ccc3nnc(-c4ccncc4)n3n2)cc1`, for which the growth was 103%.

With `Nc1nc(NC2CC2)cc(-c2cccc(Cl)c2Cl)n1`, the growth was 30.8%.

With `COc1ccc(C2CC(c3ccc(OC)cc3O)=NN2c2ccc(S(N)(=O)=O)cc2)cc1` (configuration not stated), the growth is 56%.
